The supplement of paper PMC11417369
Over roughly 25,000 sequences, “ln(normalized median fluorescence intensity)” has its median near 7.1; the highest 2% begin near 10. Only a selection was taken, and the highest values are over-represented in it overall.

Test system: PfSIP2 AP2 domain 1 (GST-tagged)
Test: gcPBM binding intensity (ln(normalized median fluorescence intensity)); higher = stronger DNA binding
In short: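 GST-tagged P. falciparum DNA-binding domains produced in E. coli were incubated for 1 h on an Agilent 4 × 180k array of primer-extended double-stranded 36-bp intergenic genomic probes with negative controls. Binding intensity is the highest Masliner-normalised natural-log median intensity across replicate spots of either probe orientation, with bound protein detected by Alexa488 anti-GST antibody at 488 nm.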

| Sequence | gcPBM binding intensity (ln) |
| --- | --- |
| TTTTTTACTTTTGAGACATTTCATATTTTTATTCAC [GTGCAC_negctrl_site730] | 6.91 |
| ATATTATATATATACACACACACATGCATGCACCTA [CACACA_site106] | 11.1 |
| AAGATAATTACGCACACACACACACGCCCACAACTA [CACACA_site7255] | 7.34 |
| GATATATTTTATATATGTACATACAATGGTAAATAT [XGTACX_site2759] | 7.09 |
| TTTTTTTTTTTGTGAGTGCACGTATGAAGAGAAAAA | 10.8 |
| GATGAGGACAAACACACACACATAAGTTGATACATA [CACACA_site3424] | 7.27 |
| TTTAAAATACAGAAGGTGCATTTAACATATTTGTAT | 10.6 |
| ATAAAAATTGATTATACACACGCGCCCAGACAACAA [CACACA_site5870] | 7.24 |
| TCTGTAAATACGTGCACACACAAATCACAAATGTGA [CACACA_site330] | 9.89 |
| CATATTCCCCCCCACACACACACACCCATACATACC [CACACA_site2303] | 10.2 |
| AGGTGCAAAAATAAAACATGCAAAAATAAAAATGAA [TGCATGCA_site502] | 9.93 |
| CGCGCACCCAGACACACACACACACCCATATATATA [CACACA_site2203] | 10.8 |
| TATATATATATATGTGCACACATAATAAAAAAAAAA [CACACA_site3830] | 9.64 |
| AAAAAAAAAACAAATACACACGCACCCAAAAAAAAA [CACACA_site8166] | 10.1 |
| ATATATATATGTTAGGTGCATATATATTTTGTGGAT [GTGCAC_site9964] | 9.6 |
| ATATTATAAAATAAAAGTACACAATTATATATATAT [XGTACX_site8812] | 8.6 |
| TTATATTTAGTATATGCACACTTTATGTTTGTTATT [CACACA_site5163] | 7.74 |
| CTTTTTATTTAGGAGGTGCATGTAATACGGAACATA | 10.9 |
| TTGTATATATTTCCTTGTACGTAATAATTCTTATTG [XGTACX_site3938] | 7.19 |
| TATATATTTTCTTTTGCACACTGTTTTCCTTTTTTT [CACACA_site2739] | 7.02 |
| ATTAAGACACATTGCACACGTGCACCCATAGAAAAA [CACACA_site408] | 12.2 |
| TGATGATATAAAAACACACACATATAACATAATACT [CACACA_site6687] | 7.04 |
| ATATATATATTATATGCACACTAATAAGACTATTTA [CACACA_site5880] | 9.55 |

| Sequence | gcPBM binding intensity (ln) |
| --- | --- |
| AATTATGCACAAATCACACATATAAAATAAAAAGTG [CACACA_site4474] | 7.87 |
| AAAAAAAAAAAAAGCACACATATAAATATGAATAAA [CACACA_site1393] | 7.18 |
| TGTAGTCTGGAGAAACGTACATAGTATCTGGTAGCT [XGTACX_site2538] | 6.84 |
| CCCATGCATTTTTGCACACACATATATTTATAAATA [CACACA_site6785] | 8.16 |
| TATCATATATGAAGGTGTACGATTTATTATATAAAT [XGTACX_site7010] | 7.04 |
| TATATATAATATACATGTACAAATGTATTTAAAAAT [XGTACX_site6090] | 7.07 |
| AAGGATTATTTTAATCGTACATGTGTAAATAATATA [XGTACX_site6177] | 6.98 |
| TAATACCATTGTCATGCATGCACATTATTACTCTAA [TGCATGCA_site160] | 7.38 |
| ATCAAAAAAAAAAAAAGTACACAAAATTTTTTATTA [XGTACX_site7986] | 6.88 |
| AACACATACATATATGCACACATTTTATTCCATTAT [CACACA_site2834] | 8.05 |
| TTTTTATTACATAATTAAAAAAAATAATAAAATAAA [XGTACX_negctrl_site249] | 6.8 |
| TTTTTTATTTTGTGCACACACATAAAAATATATATA [CACACA_site761] | 9.42 |
| ATCGGTAATATTAACACACACATTTATATATATTTA [CACACA_site1084] | 7.2 |
| GTAGTGGTTGAATATACACACATATATAAATAAATA [CACACA_site7282] | 7 |
| GTATATAAATAAATAGTGCATTATTAAAAATAATGT | 9.36 |
| TGTGTATATATGCTGGTGCAACTTTAAAAAATAATC | 10.1 |
| TTATATATTTATATATGTACACATTTTACCATTTTT [XGTACX_site2142] | 6.9 |
| ATATGTAAAATATGGTGTACAATCAAATAAAAAAAA [XGTACX_site6270] | 7.16 |
| ATATATATTAATTTTGTGCACAAATGGAAATGTTTG [GTGCAC_site9971] | 8.34 |
| AAAAATATAATATAATGTACACATAAACAAAAAAAA [XGTACX_site3658] | 7.04 |
| TTAACAAAACATAAGGTGCTTAAAATTTTATATCAC [GTGCAC_site9839] | 7.96 |
| ATTATTAAAAATATGGGTACATATTATTGTTATATA [XGTACX_site1958] | 6.89 |
| TATAAATATATGTATGCACACATTTTTTTTGGAAAA [CACACA_site1070] | 8.1 |

| Sequence | gcPBM binding intensity (ln) |
| --- | --- |
| CACCAATTCATATGCACACACATCTGCATATTATAT [CACACA_site1773] | 7.43 |
| ATATTAAAATTTTAATGTACATGCGTATGTAGGAAT [XGTACX_site1673] | 7.39 |
| TTATATGGCTCCATTTGTACGCATCCATGTTTTTAT [XGTACX_site6590] | 6.99 |
| TGAGAGAGAAACGTAGTGCATAAAATCAAATTTAGA [GTGCAC_site9737] | 7.82 |
| AAAATTAATATCTTGGTGCATTTTTTAATATTATTA [GTGCAC_site9638] | 10 |
| ATATTAACTATCATAACACACACAGTAGACATATTT [CACACA_site6941] | 6.99 |
| ATTATATATAATATAGTGCATGTAAAAAATAAAACA | 10 |
| TTTCTATATAGATTTGCACACATAAAAATGCTTATA [CACACA_site2390] | 7.18 |
| ATATATTATATTATATGTACTTAAAAAAGTGCAAAG [XGTACX_site318] | 8.67 |
| CATAATATGTGGACTTTACACACTTGTTTTAAAATT [CACACA_site819] | 6.87 |
| GTACATATATACATTACACACGGTTTGATTTAAAAA [CACACA_site3379] | 7.26 |
| TTTTTTTTTTTTTGGTGTACCATAGGTAAAATGATT [XGTACX_site8020] | 7.2 |
| TACTATCTATACAATACACACAAAAAAAAAAAAATA [CACACA_site3981] | 6.95 |
| AAAAAAAAAAAAAACACACACACACGCACATATACA [CACACA_site7288] | 7.66 |
| AAAAAAAATATGAAAACACACATATATAAATAAATA [CACACA_site113] | 6.89 |
| AATGTGCAAACAAACTGTACTTTTTTTTTTTTTTTT [XGTACX_site928] | 7.84 |
| ATATAAGTACGGCATGCATGCACATTTTTTTATTCC [TGCATGCA_site101] | 7.09 |
| TACTTTTATATGAATACACACAGGAATATAAATATG [CACACA_site7647] | 7.2 |
| ATTTTGTTATGAAACACACACATATAAATATAAATA [CACACA_site7679] | 7.26 |
| AAAAAAAAAAAAAAAGCACACATATAAATATGAATA [CACACA_site8391] | 7.5 |
| ATATATTTATAATAGGTGCATATGTTTTATTTTTCC [GTGCAC_site9849] | 10.2 |
| AAATAAAAAAAGAAACGTACATATATTGGTTTCGTC [XGTACX_site3510] | 6.96 |
| TGTAAATTATAACGTGCACACATATTTAAAATGAAA [CACACA_site8915] | 10.6 |

| Sequence | gcPBM binding intensity (ln) |
| --- | --- |
| TGTTTTATTTATTAAGCACACGCGATTTAAAAAATA [CACACA_site981] | 6.79 |
| ATAAAAAACTCAGAGCGTACATAATTTTTTCTATTT [XGTACX_site2803] | 7.24 |
| TACGTTATATACAACTGTACTTGGATAATTATTAAC [XGTACX_site5614] | 7.13 |
| AAAAAAAAAAAGAACACACACAGTGCACATTCGGTG [CACACA_site788] | 10.3 |
| TAAAAAATAAGATATACACACATATATTTATTTATA [CACACA_site7158] | 6.72 |
| TTTGTATAGTTGTAGGTGCATATCATTTTTAAATGT [GTGCAC_site9708] | 10.4 |
| ATTTTCATGATAAAGGTGCAATTATTTTTATAAGAA | 10.8 |
| ATTTTATATAATACATGTACAAAAGTTTAAATTTAT [XGTACX_site6196] | 7.13 |
| TATATTTTTATGTGTGTGCACAAAATAACAAAATAT [GTGCAC_site9596] | 9.36 |
| TATATATTTATTAAATGTACATAACAAAAATGGTAT [XGTACX_site3577] | 7.41 |
| ATATCAATTTTTGGTGGTACGTAGGAAGTTTCAGAA [XGTACX_site6881] | 7.4 |
| AACCAAACAAATAAACGTACAAACATTACATATATT [XGTACX_site2265] | 7.05 |
| CCGTTGAACATATATGCACACACATAAAATAAAAAA [CACACA_site8761] | 7.65 |
| ATACGATTGCAGTCAAAAAGGAAAATATAAAAAAAG [XGTACX_negctrl_site124] | 7.29 |
| ATTATGCACCAACACACACACACACTCCTAAAAAAT [CACACA_site8822] | 11.1 |
| AAATATTTGTGTGGTTGTACTATAATGATAAAAATA [XGTACX_site7703] | 7.27 |
| TTATATTATTCGTGTGTGCACGATATTTCATAATTG [GTGCAC_site9767] | 8.96 |
| TTGTATCCTTAATGCATGCACCAAATAACAAAAGTA | 10.6 |
| TATGTGTATTTATTTGCATGTTGGTTGTATTTTTTC [TGCATGCA_site479] | 6.93 |
| TAGAATAAGATAGATATACACACCATTATAAATATA [CACACA_site2500] | 6.78 |
| AATTTAATATAATGCACACATAAAAAAAAAAAAAAA [CACACA_site123] | 7.42 |
